Measurements published in publication PMC7862700, “An all-to-all approach to the identification of sequence-specific readers for epigenetic DNA modifications on cytosine”.

Experiments:
Experiment in all cases: DAPPL (digital affinity profiling via proximity ligation, sequencing); 10 mM Tris-HCl pH 7.5, 50 mM NaCl, 1 mM DTT, 4% glycerol, room temperature, 30 min; GST-TFs on glutathione beads, 16-mer random dsDNA library, 0.1% formaldehyde crosslink after washing; high values mean tight binding
Conditions in all cases: protein: recombinant; tags: N-terminal GST; dsDNA, one strand shown
FLI1 = target: T1, FLI1 (Homo sapiens, UniProt Q01543 1-452)
T1 sequence: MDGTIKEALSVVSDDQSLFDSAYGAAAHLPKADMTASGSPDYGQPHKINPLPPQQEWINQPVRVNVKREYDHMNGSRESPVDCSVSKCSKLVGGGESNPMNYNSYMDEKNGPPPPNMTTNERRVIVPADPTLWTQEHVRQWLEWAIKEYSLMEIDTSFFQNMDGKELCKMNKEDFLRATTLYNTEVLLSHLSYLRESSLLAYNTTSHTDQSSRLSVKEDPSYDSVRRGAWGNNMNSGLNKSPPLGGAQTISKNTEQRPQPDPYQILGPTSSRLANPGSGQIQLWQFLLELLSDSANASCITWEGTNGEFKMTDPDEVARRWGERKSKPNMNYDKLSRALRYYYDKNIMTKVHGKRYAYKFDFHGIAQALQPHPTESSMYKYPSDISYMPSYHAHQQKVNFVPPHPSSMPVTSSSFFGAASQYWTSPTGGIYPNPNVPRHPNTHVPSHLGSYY
Procedure, shortened: (§1)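 Binding signal is defined as a hexamer's read frequency for one factor over its frequency for the tag-only sample. To obtain reads, GST-fused human transcription factors were expressed in yeast, captured on glutathione beads, barcoded with DNA and pooled with that sample. Pools met 200 nmole of a 16-mer random double-stranded DNA library in Tris/NaCl/DTT/glycerol buffer for 30 min at room temperature before washing, 0.1% formaldehyde crosslinking, proximity ligation (BsaI/T4 ligase, 1 h, 37 °C), PCR and Illumina NextSeq500 sequencing.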

ELK1 = target: T2, ELK1 (Homo sapiens, UniProt P19419 1-428)
T2 sequence: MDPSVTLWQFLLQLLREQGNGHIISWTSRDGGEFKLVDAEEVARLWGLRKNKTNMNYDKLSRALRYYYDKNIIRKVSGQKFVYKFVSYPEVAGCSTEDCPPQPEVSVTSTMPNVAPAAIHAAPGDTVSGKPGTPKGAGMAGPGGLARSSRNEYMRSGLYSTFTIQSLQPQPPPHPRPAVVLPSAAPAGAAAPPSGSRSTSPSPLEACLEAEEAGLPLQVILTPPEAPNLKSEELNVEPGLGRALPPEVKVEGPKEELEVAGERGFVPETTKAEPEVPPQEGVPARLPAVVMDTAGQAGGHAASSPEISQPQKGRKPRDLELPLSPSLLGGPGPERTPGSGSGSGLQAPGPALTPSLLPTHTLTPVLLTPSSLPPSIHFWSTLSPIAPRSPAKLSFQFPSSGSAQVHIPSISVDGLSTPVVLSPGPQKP
Procedure, shortened: as §1

GABPA = target: T3, GABPA (Homo sapiens, UniProt Q06546 1-454)
T3 sequence: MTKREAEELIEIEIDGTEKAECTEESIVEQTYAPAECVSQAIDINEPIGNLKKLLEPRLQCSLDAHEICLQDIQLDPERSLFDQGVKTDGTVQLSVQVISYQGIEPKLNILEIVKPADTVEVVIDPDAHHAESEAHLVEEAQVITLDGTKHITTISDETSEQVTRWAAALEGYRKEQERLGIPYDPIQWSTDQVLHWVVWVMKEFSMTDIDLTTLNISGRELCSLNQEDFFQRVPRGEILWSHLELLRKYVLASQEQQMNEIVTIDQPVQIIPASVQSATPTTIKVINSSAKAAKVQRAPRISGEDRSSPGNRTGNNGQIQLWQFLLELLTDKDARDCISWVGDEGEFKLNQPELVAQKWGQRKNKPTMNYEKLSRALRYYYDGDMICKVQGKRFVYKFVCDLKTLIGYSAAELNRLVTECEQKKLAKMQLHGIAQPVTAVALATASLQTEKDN
Procedure, shortened: as §1

ERG = target: T4, ERG (Homo sapiens, UniProt P11308 1-479)
T4 sequence: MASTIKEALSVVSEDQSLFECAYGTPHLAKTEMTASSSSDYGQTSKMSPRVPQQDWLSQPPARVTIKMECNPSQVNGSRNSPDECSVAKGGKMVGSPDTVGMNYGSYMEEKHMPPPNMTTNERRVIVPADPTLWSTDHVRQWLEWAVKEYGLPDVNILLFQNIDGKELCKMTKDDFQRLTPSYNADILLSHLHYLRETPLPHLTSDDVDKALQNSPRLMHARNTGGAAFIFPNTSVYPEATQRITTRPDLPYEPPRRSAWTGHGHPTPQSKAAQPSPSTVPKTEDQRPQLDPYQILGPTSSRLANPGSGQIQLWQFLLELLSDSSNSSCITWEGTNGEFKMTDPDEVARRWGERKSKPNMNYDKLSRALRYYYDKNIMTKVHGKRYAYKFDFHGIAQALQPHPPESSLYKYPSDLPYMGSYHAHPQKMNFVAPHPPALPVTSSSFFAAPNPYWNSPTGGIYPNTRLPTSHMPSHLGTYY
Procedure, shortened: as §1

ELF1 = ELF1 (Homo sapiens, UniProt P32519 1-619)
ELF1, sequence (P32519 whole entry): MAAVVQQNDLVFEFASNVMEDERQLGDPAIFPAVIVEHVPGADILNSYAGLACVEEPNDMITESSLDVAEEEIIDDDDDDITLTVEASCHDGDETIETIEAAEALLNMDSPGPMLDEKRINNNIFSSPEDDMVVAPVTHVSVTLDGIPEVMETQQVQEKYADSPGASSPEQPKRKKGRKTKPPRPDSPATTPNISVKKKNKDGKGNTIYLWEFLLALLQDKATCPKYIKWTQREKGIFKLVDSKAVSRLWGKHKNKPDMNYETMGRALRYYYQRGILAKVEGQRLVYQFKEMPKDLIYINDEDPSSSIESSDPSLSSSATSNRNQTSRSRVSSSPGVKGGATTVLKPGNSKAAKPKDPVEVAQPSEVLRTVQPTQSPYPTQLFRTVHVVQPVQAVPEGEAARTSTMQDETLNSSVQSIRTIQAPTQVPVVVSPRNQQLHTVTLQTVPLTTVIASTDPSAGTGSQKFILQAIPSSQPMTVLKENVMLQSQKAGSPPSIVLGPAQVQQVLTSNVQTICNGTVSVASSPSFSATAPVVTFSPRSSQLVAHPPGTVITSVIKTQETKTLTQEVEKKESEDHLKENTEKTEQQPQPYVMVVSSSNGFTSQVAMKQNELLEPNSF
Procedure, shortened: as §1

EHF = target: T5, EHF (Homo sapiens, UniProt Q9NZC4 1-300)
T5 sequence: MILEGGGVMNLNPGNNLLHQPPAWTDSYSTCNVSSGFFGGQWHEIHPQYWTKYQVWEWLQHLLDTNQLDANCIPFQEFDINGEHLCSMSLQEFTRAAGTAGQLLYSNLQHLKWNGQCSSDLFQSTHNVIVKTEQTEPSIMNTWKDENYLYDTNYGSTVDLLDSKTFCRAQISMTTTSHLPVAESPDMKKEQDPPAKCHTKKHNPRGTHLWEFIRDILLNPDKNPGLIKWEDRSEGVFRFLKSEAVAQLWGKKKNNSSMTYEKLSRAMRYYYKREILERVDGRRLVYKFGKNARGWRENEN
Procedure, shortened: as §1

SPI1 = SPI1 (Homo sapiens, UniProt P17947 1-270)
Procedure, shortened: as §1

SPIB = SPIB (Homo sapiens, UniProt Q01892 1-262)
SPIB, sequence (Q01892 whole entry): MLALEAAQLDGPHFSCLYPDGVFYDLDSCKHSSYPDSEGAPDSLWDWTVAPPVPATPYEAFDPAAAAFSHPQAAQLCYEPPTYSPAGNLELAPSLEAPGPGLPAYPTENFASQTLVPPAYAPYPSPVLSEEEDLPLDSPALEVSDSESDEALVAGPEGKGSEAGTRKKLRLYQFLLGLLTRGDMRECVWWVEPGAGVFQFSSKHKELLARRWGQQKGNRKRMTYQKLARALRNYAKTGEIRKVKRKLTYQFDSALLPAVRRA
Procedure, shortened: as §1

ELK3 = target: T6, ELK3 (Homo sapiens, UniProt P41970 1-407)
T6 sequence: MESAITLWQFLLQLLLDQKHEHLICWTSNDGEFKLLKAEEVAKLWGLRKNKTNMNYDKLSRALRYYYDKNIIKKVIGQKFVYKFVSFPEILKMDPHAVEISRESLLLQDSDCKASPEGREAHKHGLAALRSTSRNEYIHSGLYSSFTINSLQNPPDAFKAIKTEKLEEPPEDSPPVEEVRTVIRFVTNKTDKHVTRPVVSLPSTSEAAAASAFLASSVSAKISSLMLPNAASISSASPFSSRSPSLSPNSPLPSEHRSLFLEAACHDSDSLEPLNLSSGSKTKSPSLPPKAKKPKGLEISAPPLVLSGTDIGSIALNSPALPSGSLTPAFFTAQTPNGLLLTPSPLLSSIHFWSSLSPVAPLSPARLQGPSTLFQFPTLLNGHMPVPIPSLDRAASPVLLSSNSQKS
Procedure, shortened: as §1

FEV = target: T7, FEV (Homo sapiens, UniProt Q99581 1-238)
T7 sequence: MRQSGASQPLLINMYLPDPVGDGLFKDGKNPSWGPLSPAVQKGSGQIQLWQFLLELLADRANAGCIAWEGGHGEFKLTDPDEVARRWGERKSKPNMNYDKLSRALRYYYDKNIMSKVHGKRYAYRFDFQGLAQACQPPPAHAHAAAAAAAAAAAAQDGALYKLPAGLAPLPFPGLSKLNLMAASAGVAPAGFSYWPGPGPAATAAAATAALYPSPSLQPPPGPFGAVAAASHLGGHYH
Procedure, shortened: as §1

ETV5 = ETV5 (Homo sapiens, UniProt P41161 1-510)
ETV5, sequence (P41161 whole entry): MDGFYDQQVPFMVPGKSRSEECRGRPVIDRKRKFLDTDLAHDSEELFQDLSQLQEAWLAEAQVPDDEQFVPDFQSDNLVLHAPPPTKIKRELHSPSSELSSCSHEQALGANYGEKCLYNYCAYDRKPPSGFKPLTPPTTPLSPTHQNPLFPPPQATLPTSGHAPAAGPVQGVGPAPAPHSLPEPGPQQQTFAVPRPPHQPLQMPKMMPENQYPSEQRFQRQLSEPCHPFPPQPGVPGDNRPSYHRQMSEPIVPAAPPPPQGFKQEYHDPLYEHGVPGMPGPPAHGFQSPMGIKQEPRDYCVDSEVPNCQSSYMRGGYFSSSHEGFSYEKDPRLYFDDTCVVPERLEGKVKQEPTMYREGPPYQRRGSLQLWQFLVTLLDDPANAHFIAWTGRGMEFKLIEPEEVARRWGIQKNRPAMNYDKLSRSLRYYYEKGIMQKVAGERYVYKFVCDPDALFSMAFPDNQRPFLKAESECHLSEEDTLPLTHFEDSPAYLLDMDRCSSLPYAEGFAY
Procedure, shortened: as §1

SPIC = target: T8, SPIC (Homo sapiens, UniProt Q8N5J4 1-248)
T8 sequence: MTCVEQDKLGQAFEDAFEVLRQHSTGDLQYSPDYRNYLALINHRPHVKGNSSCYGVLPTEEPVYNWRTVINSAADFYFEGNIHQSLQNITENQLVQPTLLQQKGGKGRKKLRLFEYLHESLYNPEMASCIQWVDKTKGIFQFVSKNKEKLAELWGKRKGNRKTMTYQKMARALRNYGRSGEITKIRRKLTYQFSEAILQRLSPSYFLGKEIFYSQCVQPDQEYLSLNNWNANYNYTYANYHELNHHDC
Procedure, shortened: as §1

ELF4 = ELF4 (Homo sapiens, UniProt Q99607 1-663)
ELF4, sequence (Q99607 whole entry): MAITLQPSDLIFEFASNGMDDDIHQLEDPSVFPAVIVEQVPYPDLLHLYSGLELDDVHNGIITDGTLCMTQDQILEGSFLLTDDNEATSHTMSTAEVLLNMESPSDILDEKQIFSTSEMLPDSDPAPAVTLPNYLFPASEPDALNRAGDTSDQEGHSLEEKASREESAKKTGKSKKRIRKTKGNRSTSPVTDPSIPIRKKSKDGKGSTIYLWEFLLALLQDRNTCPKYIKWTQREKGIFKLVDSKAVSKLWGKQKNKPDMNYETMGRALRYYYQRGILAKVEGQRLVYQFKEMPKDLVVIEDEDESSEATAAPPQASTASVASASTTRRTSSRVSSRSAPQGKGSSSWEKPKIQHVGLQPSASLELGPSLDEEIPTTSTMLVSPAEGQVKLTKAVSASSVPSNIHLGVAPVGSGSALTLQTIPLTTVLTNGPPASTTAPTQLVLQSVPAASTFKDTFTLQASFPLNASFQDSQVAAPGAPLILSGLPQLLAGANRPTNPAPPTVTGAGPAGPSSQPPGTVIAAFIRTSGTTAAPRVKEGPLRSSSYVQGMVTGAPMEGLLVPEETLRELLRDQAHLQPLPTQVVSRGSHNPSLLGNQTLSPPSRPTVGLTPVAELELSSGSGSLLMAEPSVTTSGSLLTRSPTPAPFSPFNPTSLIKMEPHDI
Procedure, shortened: as §1

ETV1 = ETV1 (Homo sapiens, UniProt P50549 1-477)
ETV1, sequence (P50549 whole entry): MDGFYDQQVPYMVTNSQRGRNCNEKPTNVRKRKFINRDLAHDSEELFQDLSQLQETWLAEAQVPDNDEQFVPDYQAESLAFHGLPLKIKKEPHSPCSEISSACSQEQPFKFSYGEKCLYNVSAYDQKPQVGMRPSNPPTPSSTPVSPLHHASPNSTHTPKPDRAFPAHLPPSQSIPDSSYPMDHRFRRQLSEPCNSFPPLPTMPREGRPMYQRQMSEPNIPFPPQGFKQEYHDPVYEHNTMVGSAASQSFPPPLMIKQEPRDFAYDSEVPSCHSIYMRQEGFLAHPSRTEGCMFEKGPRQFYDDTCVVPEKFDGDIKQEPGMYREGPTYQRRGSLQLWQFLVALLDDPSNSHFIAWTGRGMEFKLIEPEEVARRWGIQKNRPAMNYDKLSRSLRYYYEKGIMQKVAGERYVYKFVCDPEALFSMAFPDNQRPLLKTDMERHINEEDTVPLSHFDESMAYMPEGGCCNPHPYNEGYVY
Procedure, shortened: as §1

ETV3L = target: T9, ETV3L (Homo sapiens, UniProt Q6ZN32 1-361)
T9 sequence: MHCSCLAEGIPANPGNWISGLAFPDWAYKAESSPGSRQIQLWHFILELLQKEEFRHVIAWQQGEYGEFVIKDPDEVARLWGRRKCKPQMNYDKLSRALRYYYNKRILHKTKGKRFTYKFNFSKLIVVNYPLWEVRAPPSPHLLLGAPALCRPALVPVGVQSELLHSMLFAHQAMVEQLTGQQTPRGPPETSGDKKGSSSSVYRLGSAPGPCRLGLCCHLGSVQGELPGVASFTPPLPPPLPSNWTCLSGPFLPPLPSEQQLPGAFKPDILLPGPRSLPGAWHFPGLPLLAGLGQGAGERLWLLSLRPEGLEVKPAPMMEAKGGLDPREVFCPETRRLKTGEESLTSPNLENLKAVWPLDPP
Procedure, shortened: as §1

ETS2 = target: T10, ETS2 (Homo sapiens, UniProt P15036 1-469)
T10 sequence: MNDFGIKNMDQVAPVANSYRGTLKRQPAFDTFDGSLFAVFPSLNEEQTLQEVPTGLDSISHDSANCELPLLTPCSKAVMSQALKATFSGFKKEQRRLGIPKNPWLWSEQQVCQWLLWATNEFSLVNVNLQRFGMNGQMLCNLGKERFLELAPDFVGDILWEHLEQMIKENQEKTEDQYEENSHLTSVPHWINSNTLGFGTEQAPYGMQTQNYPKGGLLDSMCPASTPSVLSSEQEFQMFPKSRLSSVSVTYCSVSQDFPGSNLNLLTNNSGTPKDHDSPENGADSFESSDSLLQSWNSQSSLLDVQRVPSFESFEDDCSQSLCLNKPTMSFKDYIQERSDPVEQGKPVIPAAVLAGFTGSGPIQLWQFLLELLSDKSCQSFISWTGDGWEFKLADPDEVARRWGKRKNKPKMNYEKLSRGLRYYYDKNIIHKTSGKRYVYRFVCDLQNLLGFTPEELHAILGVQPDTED
Procedure, shortened: as §1

SPDEF = target: T11, SPDEF (Homo sapiens, UniProt O95238 1-335)
T11 sequence: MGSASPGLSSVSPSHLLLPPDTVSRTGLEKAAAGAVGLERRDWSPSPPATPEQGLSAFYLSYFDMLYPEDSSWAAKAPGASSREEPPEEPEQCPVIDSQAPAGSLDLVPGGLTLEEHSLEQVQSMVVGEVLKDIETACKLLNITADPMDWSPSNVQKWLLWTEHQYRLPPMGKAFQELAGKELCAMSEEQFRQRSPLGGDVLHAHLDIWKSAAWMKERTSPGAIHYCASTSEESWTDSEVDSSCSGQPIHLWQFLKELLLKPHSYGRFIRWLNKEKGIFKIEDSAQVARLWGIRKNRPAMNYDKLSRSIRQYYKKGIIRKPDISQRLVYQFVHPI
Procedure, shortened: as §1

ETV3 = target: T12, ETV3 (Homo sapiens, UniProt P41162-2 1-143)
T12 sequence: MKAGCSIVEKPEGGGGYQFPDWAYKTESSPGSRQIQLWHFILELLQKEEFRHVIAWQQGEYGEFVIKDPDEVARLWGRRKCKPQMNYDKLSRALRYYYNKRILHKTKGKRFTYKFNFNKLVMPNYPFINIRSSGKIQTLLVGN
Procedure, shortened: as §1

ETV6 = ETV6 (Homo sapiens, UniProt P41212 1-452)
ETV6, sequence (P41212 whole entry): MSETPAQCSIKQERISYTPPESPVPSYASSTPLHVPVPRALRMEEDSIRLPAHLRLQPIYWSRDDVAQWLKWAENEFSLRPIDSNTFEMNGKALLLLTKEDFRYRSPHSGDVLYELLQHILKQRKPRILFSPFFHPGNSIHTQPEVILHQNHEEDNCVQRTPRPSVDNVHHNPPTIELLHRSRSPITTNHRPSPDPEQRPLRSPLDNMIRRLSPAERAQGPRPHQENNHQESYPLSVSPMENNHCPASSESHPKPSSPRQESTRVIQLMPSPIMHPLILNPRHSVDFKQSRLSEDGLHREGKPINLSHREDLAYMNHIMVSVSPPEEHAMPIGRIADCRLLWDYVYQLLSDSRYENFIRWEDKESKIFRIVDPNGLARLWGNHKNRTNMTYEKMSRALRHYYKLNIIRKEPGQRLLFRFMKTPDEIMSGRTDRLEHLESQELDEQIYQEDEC
Procedure, shortened: as §1

CGGAAC
binding signal (FLI1): 1.16 fold enrichment (6-mer frequency, TF over GST control) | binding signal (ELK1): 1.18 fold enrichment (6-mer frequency, TF over GST control) | binding signal (GABPA): 1.05 fold enrichment (6-mer frequency, TF over GST control) | binding signal (ERG): 1.22 fold enrichment (6-mer frequency, TF over GST control) | binding signal (ELF1): 1.04 fold enrichment (6-mer frequency, TF over GST control) | binding signal (EHF): 1.2 fold enrichment (6-mer frequency, TF over GST control) | binding signal (SPI1): 1.29 fold enrichment (6-mer frequency, TF over GST control) | binding signal (SPIB): 1.29 fold enrichment (6-mer frequency, TF over GST control) | binding signal (ELK3): 1.21 fold enrichment (6-mer frequency, TF over GST control) | binding signal (FEV): 1.16 fold enrichment (6-mer frequency, TF over GST control) | binding signal (ETV5): 1.29 fold enrichment (6-mer frequency, TF over GST control) | binding signal (SPIC): 1.09 fold enrichment (6-mer frequency, TF over GST control) | binding signal (ELF4): 1.04 fold enrichment (6-mer frequency, TF over GST control) | binding signal (ETV1): 1.23 fold enrichment (6-mer frequency, TF over GST control) | binding signal (ETV3L): 1.11 fold enrichment (6-mer frequency, TF over GST control) | binding signal (ETS2): 1.18 fold enrichment (6-mer frequency, TF over GST control) | binding signal (SPDEF): 1.32 fold enrichment (6-mer frequency, TF over GST control) | binding signal (ETV3): 1.31 fold enrichment (6-mer frequency, TF over GST control) | binding signal (ETV6): 1.12 fold enrichment (6-mer frequency, TF over GST control)
